Several values for one entry are separate records, joined by “and”; a condition that tells them apart may be missing. Identical values can stand only once. About 2,000 (36%) of roughly 5,500 compounds were called active. Not shown: some 18% with an inconclusive outcome. Rule as the data show it: active = normalized growth mostly below about 0.91 (no sharp cut-off); inconclusive = no clear call, values can overlap the other calls; inactive = mostly above about 0.92. The list shows a part of the results.
Experiment: chemical genetic growth profiling, strain panel (AID 1159580);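 also: tested at 20 µM; growth read once vehicle control cultures reached saturation at 30 °C; 1 = growth at the plate median or of vehicle wells; lower values mean less growth of the strain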
Conditions: S. cerevisiae deletion strains, growth OD

Measured: normalized growth

CNCCC(Oc1ccc(C(F)(F)F)cc1)c1ccccc1 (stereo unspecified)
active: locus YDR137W, strain rgp1, active compounds read low 1.2 [resistant]
inactive: locus YAL013W, strain DEP1, active compounds read low 1 and 1.01 | locus YAL021C, strain ccr4, active compounds read low 0.994 | locus YAL026C, strain drs2, active compounds read low 0.991 | locus YAL030W, strain snc1, active compounds read low 0.987 | locus YAL040C, strain CLN3, active compounds read low 1.01 | locus YBL061C, strain skt5, active compounds read low 0.986 | locus YBR009C, strain hhf1, active compounds read low 0.99 | locus YBR021W, strain FUR4, active compounds read low 0.967 | locus YBR023C, strain chs3, active compounds read low 0.986 | locus YBR171W, strain sec66, active compounds read low 0.991 | locus YBR229C, strain ROT2, active compounds read low 1.01 | locus YBR231C, strain swc5, active compounds read low 0.986 | locus YBR279W, strain paf1, active compounds read low 0.985 | locus YCL011C, strain gbp2, active compounds read low 0.991 | locus YCL016C, strain dcc1, active compounds read low 0.995 | locus YCL029C, strain bik1, active compounds read low 0.99 | locus YCL061C, strain MRC1 (second series), active compounds read low 0.983 | locus YCL061C, strain MRC1, active compounds read low 0.985 | locus YCL069W, strain vba3, active compounds read low 0.998 | locus YCR088W, strain abp1, active compounds read low 0.995 | locus YDL005C, strain med2, active compounds read low 0.99 | locus YDL035C, strain GPR1, active compounds read low 0.987 | locus YDL040C, strain nat1, active compounds read low 0.985 | locus YDL074C, strain BRE1, active compounds read low 0.993 | locus YDL101C, strain DUN1, active compounds read low 1.02 | locus YDL134C, strain PPH21, active compounds read low 1.01 | locus YDL185W, strain tfp1, active compounds read low 1 | locus YDL192W, strain arf1, active compounds read low 1 | locus YDR001C, strain nth1, active compounds read low 0.998 | locus YDR069C, strain doa4, active compounds read low 0.944 | locus YDR101C, strain arx1, active compounds read low 0.987 | locus YDR150W, strain NUM1, active compounds read low 1.01 | locus YDR159W, strain sac3, active compounds read low 1 | locus YDR162C, strain NBP2, active compounds read low 0.992 | locus YDR195W, strain ref2 0.995 | locus YDR297W, strain sur2, active compounds read low 0.995 | locus YDR318W, strain mcm21, active compounds read low 0.996 | locus YDR334W, strain swr1, active compounds read low 0.987 | locus YDR335W, strain msn5, active compounds read low 1 | locus YDR363W, strain ESC2, active compounds read low 1.02 | locus YDR388W, active compounds read low 0.93 | locus YDR392W, strain spt3, active compounds read low 0.996 | locus YDR502C, strain sam2, active compounds read low 0.991 | locus YEL003W, strain gim4, active compounds read low 0.999 | locus YEL037C, strain rad23, active compounds read low 0.993 | locus YEL061C, strain CIN8 (second series), active compounds read low 0.998 | locus YEL061C, strain CIN8, active compounds read low 1.01 | locus YER002W, strain NOP16, active compounds read low 1 | locus YER015W, strain faa2, active compounds read low 0.997 | locus YER016W, strain bim1, active compounds read low 0.992 | locus YER110C, active compounds read low 0.994 | locus YER111C, strain swi4, active compounds read low 0.981 | locus YER155C, strain BEM2 (second series), active compounds read low 1.01 | locus YER155C, strain BEM2, active compounds read low 1.01 | locus YER167W, strain BCK2, active compounds read low 1.01 | locus YFR010W, strain ubp6, active compounds read low 0.972 | locus YGL078C, strain dbp3, active compounds read low 0.99 | locus YGL086W, strain mad1, active compounds read low 1 | locus YGL167C, strain pmr1, active compounds read low 0.987 | locus YGL173C, strain kem1, active compounds read low 0.982 | locus YGL227W, strain vid30, active compounds read low 0.982 | locus YGL240W, strain doc1, active compounds read low 0.975 | locus YGL248W, strain PDE1, active compounds read low 1.02 | locus YGL253W, strain hxk2, active compounds read low 0.977 | locus YGR078C, strain PAC10, active compounds read low 0.948 and 0.983 | locus YGR135W, strain pre9, active compounds read low 0.986 | locus YGR229C, strain SMI1, active compounds read low 0.949 | locus YGR252W, strain gcn5, active compounds read low 0.923 | locus YHR013C, strain ard1, active compounds read low 0.922 | locus YHR027C, strain rpn1, active compounds read low 0.991 | locus YHR030C, strain SLT2, active compounds read low 1.01 and 1 | locus YHR079C, strain IRE1 (second series), active compounds read low 0.997 | locus YHR079C, strain IRE1, active compounds read low 1.03 | locus YHR094C, strain hxt1, active compounds read low 1 | locus YHR129C, strain ARP1, active compounds read low 1.02 | locus YHR142W, strain chs7, active compounds read low 0.992 | locus YHR200W, strain rpn10, active compounds read low 0.993 | locus YIL066C, strain RNR3, active compounds read low 1.01 | locus YIL073C, strain SPO22, active compounds read low 1.25 | locus YIL125W, strain kgd1, active compounds read low 0.997 | locus YIR030C, strain dcg1, active compounds read low 1 | locus YJL092W, strain hpr5, active compounds read low 0.986 | locus YJL095W, strain BCK1 (second series), active compounds read low 0.992 | locus YJL095W, strain BCK1, active compounds read low 0.99 and 0.988 | locus YJL115W, strain asf1, active compounds read low 0.993 | locus YJL129C, strain trk1, active compounds read low 1.01 | locus YJL134W, strain LCB3, active compounds read low 1 | locus YJL154C, strain vps35, active compounds read low 1.01 | locus YJL164C, strain tpk1, active compounds read low 0.987 | locus YJL166W, strain qcr8, active compounds read low 0.99 | locus YJL168C, strain set2, active compounds read low 0.993 | locus YJL187C, strain SWE1 (second series), active compounds read low 1.02 | locus YJL187C, strain SWE1, active compounds read low 0.986 | locus YJR043C, strain POL32, active compounds read low 1 | locus YJR066W, strain TOR1, active compounds read low 0.988
